# Screen size: about 69,000 compounds; about 8,600 (12%) showed an effect of 50% or more. This excerpt belongs to a sample that is enriched for strong results.
# Test system: Plasmodium berghei
# Assay: Screen against P. berghei liver stage (PbLuc), transformed with Luciferase, at 10uM
# Assay type: functional, HepG2
# Conditions: tested at 10 uM
row,Compound,INHIBITION [%]
1,Cc1c(CCC(=O)Nc2ccc(Cl)cn2)cnn1C,-23.4
2,Cn1ccnc1-c1cnn(CC(=O)Nc2ccnn2C)c1,62.4
3,CN(Cc1cccc(C(N)=O)c1)c1ncc(C#N)cc1Cl,61.1
4,O=C1CC2(CCN(CC3CCOC3)CC2)CN1Cc1cc(F)cc(F)c1 (configuration not stated),46.8
5,CN1CCCC1c1ccnc(-c2ccccn2)n1 (configuration not stated),-5.8
6,COc1ccc(C)cc1-n1ccc(C(=O)NCC2CCCOC2)n1 (configuration not stated),17.3
7,Cc1noc(C)c1CN1CCn2cc(CN3CCOCC3)nc2C1,-50
8,O=C([C@H]1CCCO1)N1CCc2ncnc(NC3CC3)c2CC1,48.5
9,Cc1ccc(N2CC[C@H]3O[C@H](C(=O)NCc4ccco4)CC[C@H]32)nn1,31.1
10,Cc1ccc(NC2CCN(C(=O)c3nccc4ccccc34)CC2)nn1,-45.9
11,CNC(=O)NC(=O)CCSc1ccccc1Cl,41.8
12,CCNC(=O)CN1CCN(c2cc(C)nc(-c3ccncc3)n2)CC1,48.1
13,CCOC(=O)[C@H]1[C@@H](O)C(=O)N(C)C12CCN(C(=O)OCC)CC2,20
14,COCCNC(=O)c1ccoc1CN1c2ccccc2CC1C (configuration not stated),20.9
15,O=C(c1cccnc1N1CCCCC1)N1CCCC(n2cccn2)C1 (configuration not stated),-11.9
16,CC(C)C(NC(=O)C1CC1)c1cc(O)nc(-c2cccnc2)n1 (configuration not stated),3.4
17,O=C1OCCN1C1CCN(Cc2cc3n(n2)CCCNC3)CC1,-78.3
18,Cc1nccnc1C1CCN(C(=O)C(C)C)CC1,29.35
19,C=Cn1ncc(CN2C[C@@H]3CCCN3C[C@H]2CCSC)c1C,30.1
20,CCC(=O)N1CCC2(CC1)CN(C(C)=O)c1ccc(C)cc12,-47.5
21,Cc1cccc(C)c1OCCCN1CCC(n2cncn2)CC1,-49.5
22,COc1cccc(-c2ccc3nc(C4CCN(C(C)=O)CC4)nn3c2)c1,56.4
23,COc1ncc(C2(O)CCN(Cc3cccs3)CC2)c(OC)n1,8.48

row,Compound,INHIBITION [%]
1,CCOCC1CN(C(=O)Cc2ccccn2)Cc2c1cnn2C (configuration not stated),26.4
2,CN(C)C(=O)[C@@H]1C[C@@H]2CCN(C3CCOCC3)C[C@@H]2O1,14.5
3,CC1(C)CN=C(N2CCN(CCCN3CCOCC3)CC2)S1,89.6
4,Cc1nn(C)cc1CN1CCc2c(nc(-c3ccccn3)[nH]c2=O)C1,38.8
5,CC(C)c1noc(C(C)N2CCN(Cc3cccc(C#N)c3)CC2)n1 (configuration not stated),-8.11
6,COCc1nc(C2CC2)nn1-c1cc(Cl)ccc1OC,51.1
7,CS(=O)(=O)NC[C@]12COC[C@H]1CN(C(=O)C1CC=CC1)C2,23.1
8,COc1cccc(-c2cc(C(=O)NCCCn3nc(C)cc3C)[nH]n2)c1,-68.9
9,CC(C)Cc1noc(CN2CCCC2c2noc(C3CC3)n2)n1 (configuration not stated),-31.5
10,Cc1nccc(C(=O)N2CCCC2c2noc(C(C)C)n2)n1 (configuration not stated),22.6
11,Cc1ncc(C(=O)NCCNC(=O)Cc2cccc(F)c2)s1,-13.5
12,CCN1CCC(NC(=O)c2ccc(F)cc2I)CC1,2.7
13,CC(C)c1ccc(OCCC(=O)N2CCC(C(N)=O)CC2)cc1,32.2
14,COc1ccnc(N2CCN(C(=O)c3cccc(C#N)c3)CC2)n1,18.2
15,CCc1ncc2c(n1)CN(Cc1nc3c(F)cccc3[nH]1)CC2,52.8
16,O=C(c1cnccn1)N1CCN2C[C@H](OCc3ccccc3)C[C@H]2C1,11
17,CCN1CCn2c(C)cnc2C12CCN(C(=O)C(C)C)CC2,-40.5
18,CNC(=O)CCc1cc(C)nc(C2CCN(C3CCCCC3)CC2)c1,15.58
19,CCC(CO)NCc1ccc(-c2ccccc2F)o1 (configuration not stated),73.5
20,N#CC1(NC(=O)COc2cc(Cl)cc(Cl)c2)CCSC1 (configuration not stated),38.5
21,Cc1nccc(C2(C)CCCNC2)n1 (configuration not stated),40.4
22,N#Cc1cc(S(N)(=O)=O)ccc1N1CCc2c(Cl)cccc2C1,9.52
23,CC(C)N(CC(N)=O)Cc1csc(-c2ncccn2)n1,-16.8

row,Compound,INHIBITION [%]
1,c1cncc(-c2noc(CN3CCCC3Cn3cccn3)n2)c1 (configuration not stated),-9.37
2,CC(C)C(=O)N1CCC12CCCN(C(=O)c1ccccc1)C2 (configuration not stated),36.2
3,CCN1CC[C@]2(CN(C(=O)[C@H]3CCCO3)C[C@H]2c2ccccc2)C1=O,52.3
4,CCCN1CC(NC(=O)Nc2nc(C)n(C(C)C)n2)CC1=O (configuration not stated),44.6
5,CSc1nccc(N2CCC3(CCCN(Cc4ccc(F)cc4)C3)C2)n1 (configuration not stated),85.2
6,CS(=O)(=O)N1CCN(Cc2csc(-c3ncccn3)n2)CC1,56.8
7,Cc1ccccc1C(=O)N1C[C@@H]2CCN(c3cccnc3)C[C@@H]2C1,68.4
8,CN(Cc1cnn(C)c1)C(=O)Nc1cccnc1-n1cccn1,-24.9
9,Cc1ccc(CN(C)C(=O)CN2CCCC2c2cnn(C)c2)cc1 (configuration not stated),-1.79
10,CCOc1cc(C(=O)N2CCCC(c3nc(C)c(C)s3)C2)ccn1 (configuration not stated),48.4
11,Cc1cc(CN2CC[C@H]3C[C@H](c4nc(C5CC5)cs4)O[C@@H]3C2)no1,74.7
12,Cc1nc(C)n(CC2CCCN(CC3CCCCC3)C2)n1 (configuration not stated),15.6
13,CCc1nc(C2CCCN2C(=O)Cc2cccs2)no1 (configuration not stated),5.9
14,CN1CCOCC12CCN(Cc1ccoc1)CC2,-13.2
15,Cc1noc(C)c1CN1C(=O)[C@@H]2CC[C@H]1CN(Cc1cccc(O)c1)C2,-77.6
16,CN(C)c1ncc2c(O)nc(C3CCCNC3)cc2n1 (configuration not stated),24.8
17,CCc1cc(C(=O)N2CCC(c3cc4ncccc4cn3)CC2)on1,20.8
18,CN1C[C@H](O)[C@]2(CCN(C(=O)COc3ccccc3)C2)S1(=O)=O,9.36
19,O=S(=O)(NCC1COc2ccccc2C1)N1CCOCC1 (configuration not stated),18.6
20,Cc1nc(CCN2CCCCC2)n(-c2ccc(F)cc2)n1,-8.19
21,COC(=O)CC1CCN(C(=O)c2ccc(C)cc2)CC1,28.7
